Many of the other results were omitted from the sample, so hits are more common in it than they were.
LASV entry inh: qHTS for Inhibitors of binding or entry into cells for Lassa Virus; Lassa virus pseudotype entry inhibition, cell reporter; 300,000 tested, 1.2% active; AID 540256, 2011; Potency, µM (top dose mostly 37.9 µM), for inactives: at the highest dose activity change, negative = inhibition, usual class: inhibitors; calls by dose curve; tested in HEK293 cells; also: potency is read from the fitted curve at half-maximal effect; % is scaled to controls: 0 for no effect and ±100 for the full control effect; nearly all actives have a fitted effect of over 50% in size
Vaccinia Venus: qHTS for Stage-Specific Inhibitors of Vaccinia Orthopoxvirus: Venus Reporter Primary qHTS; Vaccinia virus Venus reporter expression, fluorescence; Potency, µM (top dose mostly 36.5 µM), without a hit: at the highest dose activity change, negative = inhibition, actives largely listed as inhibitors; 330,000 tested, 0.46% active; AID 720580, 2013; calls by dose curve; tested in A549 cells; also: potency is read from the fitted curve at half-maximal effect; % is scaled to controls: 0 for no effect and ±100 for the full control effect; nearly all actives have a fitted effect of over 30% in size
Shiga toxin inh: A qHTS for Small Molecule Inhibitors of Shiga Toxin; Vero cells, Shiga toxin protein synthesis inhibition reporter; inhibition, % at 38.7 µM; 290,000 tested, 9.2% active; AID 2315, 2010; in the data active = inhibition mostly above about 28%, no sharp cut-off; inactive = mostly below about 43%; also: 0% is about no effect
MARV entry inh: qHTS for inhibitors of binding or entry into cells for Marburg Virus; 300,000 tested, 1.8% active; Marburg virus pseudotyped entry inhibition, cell reporter; Potency, µM (top dose mostly 37.8 µM), for inactives: at the top dose activity change, negative = inhibition, most hits filed as inhibitors; calls by dose curve; tested in HEK293 cells; also: potency is read from the fitted curve at half-maximal effect; % is scaled to controls: 0 for no effect and ±100 for the full control effect
Vaccinia mCherry: qHTS for Stage-Specific Inhibitors of Vaccinia Orthopoxvirus: mCherry Reporter Primary qHTS; Vaccinia virus mCherry reporter infection, fluorescence; Potency, µM (doses to about 36.5 µM), without a hit: top-dose activity change, negative = inhibition, actives largely listed as inhibitors; 310,000 tested, 0.63% active; calls by dose curve; tested in A549 cells; also: potency is read from the fitted curve at half-maximal effect; % is scaled to controls: 0 for no effect and ±100 for the full control effect; nearly all actives have a fitted effect of over 35% in size
Cycloheximide cs: Cycloheximide Counterscreen for Small Molecule Inhibitors of Shiga Toxin; cell reporter, cycloheximide protein synthesis inhibition counterscreen; max response, %; 300,000 tested, 12% active; in the data active = max response mostly above about 13%, no sharp cut-off; inactive = mostly below about 14%; also: read at 38.3 µM for the half of the compounds with a filed dose; 0% is about no effect
* hit, by the source's call; i = inactive; ? = inconclusive; · = no result given; + = active, no number; [ ] = another dose, or the depositor's remark.

SMILES	LASV entry inh	Vaccinia Venus	Shiga toxin inh	MARV entry inh	Vaccinia mCherry	Cycloheximide cs
CNCCCN1c2ccccc2CCc2ccccc21	-11.6%	-22.6%	-12.3	1.26µM*	-10.4%	-4.1
COCCn1c(C)cc(/C=C2/SC(=O)N(C(C)C(=O)OC)C2=O)c1C (stereo not drawn)	·	·	89.5*	·	·	53.0*
CCC(C)(C)n1nnnc1CN1CCN(C(c2ccccc2)c2ccccc2)CC1	13µM*	·	10.2	-29.7%	·	-2.0
CC(OC(=O)c1cnccn1)C(=O)c1ccccc1 (stereo not drawn)	25.5%	-8.7%	·	?	-7.9%	·
COc1ccc(OCc2cc(C(=O)N(C)Cc3nccn3C)no2)c2ccccc12	2.8%	-13.7%	22.1	7.6%	-6.1%	7.0
O=C(CSc1nnc(COc2ccc(Cl)cc2Cl)o1)Nc1ccccn1	0.3%	-9.3%	60.2*	-0.5%	-5.6%	28.4*
COc1ccc2ccc(=O)oc2c1	4.3%	-12.4%	-21.6	2.2%	-17.2%	-1.2
O=C(OCc1nnc(-c2ccccc2)o1)C12CC3CC(CC(Br)(C3)C1)C2	·	-16.7%	56.4*	·	i	35.5*
CC1CCN(S(=O)(=O)c2ccc3c(ccc(=O)n3CC(=O)Nc3cccc(F)c3)c2)CC1	?	-8.0%	·	·	-14.2%	·
O=C(Nc1ccccc1)c1ccc(S(=O)(=O)Nc2cccc(O)c2)cc1	·	·	-23.9	·	·	-1.1
CC(C)NCC(O)Cn1c2c(c3ccccc31)CCc1c-2cnn1-c1ccccc1 (stereo not drawn)	7.08µM*	11.2µM*	-27.6	?	·	-9.3
CC(=O)c1ccc(NC(=O)CSc2nccn2C)cc1	·	·	65.6*	·	·	11.0*
Nc1c(S(=O)(=O)c2ccccc2)c2nc3ccccc3nc2n1/N=C/c1cccc(O)c1	-0.2%	11.2µM*	-16.8	-15.8%	·	-10.7
Cc1ccc(NC(=O)CSc2ccc(-c3ccc4c(c3)OCO4)nn2)cc1F	-9.1%	-7.8%	-15.5	?	-8.4%	-3.1
CSC1=C(C#N)C(c2sccc2C)CC(=O)N1 (stereo not drawn)	-1.0%	-19.5%	-12.5	-17.6%[46.1 µM]	i	-2.9
O=C(/C=C/c1ccccc1Cl)N1CCC(c2nc3ccccc3o2)CC1	10.7%[46.1 µM]	-8.4%	·	?	-5.0%	·
Cc1ccc2cc(/C=N/Nc3nc4ccccc4[nH]3)c(Cl)nc2c1	·	-2.2%	93.2*	·	i	54.8*
O=C(c1cc2ccccc2[nH]1)N1CCOCC1	3.9%	-7.2%	+	16.6%	-2.5%	19.2*
O=C(CCc1nnc(-c2ccccc2)o1)NCc1c(F)cccc1F	24.4%[46.1 µM]	3.3%	9.7	?	-8.7%	13.0
CC(NC(=O)Nc1ccc(F)cc1)c1ccc2c(c1)OCO2 (stereo not drawn)	·	·	-2.2	·	·	15.2
N#Cc1cn(CCCOc2ccccc2)c2ccccc12	13.8%	-23.7%	25.4	-0.7%	·	16.6*
COc1cc(OC)cc(C(=O)NCCNc2nc3cc(C)cc(C)c3cc2C#N)c1	·	·	·	·	·	-1.8
O=C1/C(=C/c2ccco2)CCc2ccccc21	?	-11.9%	61.3*	?	i	77.4*
CCOC(=O)c1ccc(Nc2cc(C)nc(N3CCOCC3)n2)cc1	-24.1%	12.6µM*	-22.4	?	10µM*	-6.7
O=C(c1ccc([N+](=O)[O-])cc1)N1c2ncnn2C2(CCCCC2)[C@@H]2CCCC[C@@H]21	26.4%[46.1 µM]	-6.1%	·	7.5%[46.1 µM]	-15.5%	·
SMILES	LASV entry inh	Vaccinia Venus	Shiga toxin inh	MARV entry inh	Vaccinia mCherry	Cycloheximide cs
CC(C)c1ccc(/C=N/NC(=O)c2c(Cl)cnn2C)cc1	?	-12.5%	+	?	-0.5%	46.5*
CCC(CC)N1CCN(CC2CC=CCC2)CC1 (stereo not drawn)	-10.6%	0.3%	-2.7	-28.3%[46.1 µM]	-14.8%	-1.9
COc1cc(NC(=S)NC(=O)CC(C)C)ccc1NC(=O)c1cc2ccccc2o1	0.4%	5.4%	-8.6	-4.8%	-10.1%	-5.2
O=C(Nc1ccc(Oc2ccccc2)cc1)c1csc([C@@H]2C[C@H](O)[C@@H](CO)O2)n1	·	-20.0%	·	·	8.5%	·
COC(=O)c1ccc(NC(=O)Nc2ccc3c(c2)nc(C)n3C)cc1	17.6%[46.1 µM]	0.1%	68.4*	?	i	14.9*
Brc1ccc(C2=Nc3ccccc3C(c3ccncc3)=NN2)cc1	6.5%	·	-2.5	-4.3%	·	-2.5
O=C(COc1ccc(F)cc1)Nc1ccc2nc(SCC(=O)N3CCc4ccccc43)sc2c1	-1.1%[46.1 µM]	-15.8%	·	4.8%[46.1 µM]	-16.8%	·

Screening data deposited in PubChem BioAssay by National Center for Advancing Translational Sciences (NCATS).
